Results: PubChem BioAssay AID881 (National Center for Advancing Translational Sciences (NCATS), 2007)
Values joined by “and” are separate entries in the source; they are usually repeats but may differ in a detail not shown here. Identical values can stand only once. Among all 110,000 compounds or so, about 610 (0.55%) were called active. A call without a number means that no potency is given here. Not shown: some 3% with an inconclusive outcome. The call rests on the fitted dose curve; in most records, active means well fitted inhibition curve with a large enough effect; inconclusive means small, poorly fitted or top-dose-only effect; inactive means no such curve, though single readings can be large or run the other way. Only a selection was taken, and actives are over-represented in it overall.

Each compound was assayed against Polyunsaturated fatty acid lipoxygenase ALOX15B (Homo sapiens) (UniProt O15296) (assay: qHTS Assay for Inhibitors of 15-hLO-2 (15-human lipoxygenase 2)). Conditions: purified 15hLO-2, xylenol orange hydroperoxide absorbance; series mostly up to 57.1 µM.
Chain of Polyunsaturated fatty acid lipoxygenase ALOX15B (Homo sapiens) (O15296 whole entry, looked up): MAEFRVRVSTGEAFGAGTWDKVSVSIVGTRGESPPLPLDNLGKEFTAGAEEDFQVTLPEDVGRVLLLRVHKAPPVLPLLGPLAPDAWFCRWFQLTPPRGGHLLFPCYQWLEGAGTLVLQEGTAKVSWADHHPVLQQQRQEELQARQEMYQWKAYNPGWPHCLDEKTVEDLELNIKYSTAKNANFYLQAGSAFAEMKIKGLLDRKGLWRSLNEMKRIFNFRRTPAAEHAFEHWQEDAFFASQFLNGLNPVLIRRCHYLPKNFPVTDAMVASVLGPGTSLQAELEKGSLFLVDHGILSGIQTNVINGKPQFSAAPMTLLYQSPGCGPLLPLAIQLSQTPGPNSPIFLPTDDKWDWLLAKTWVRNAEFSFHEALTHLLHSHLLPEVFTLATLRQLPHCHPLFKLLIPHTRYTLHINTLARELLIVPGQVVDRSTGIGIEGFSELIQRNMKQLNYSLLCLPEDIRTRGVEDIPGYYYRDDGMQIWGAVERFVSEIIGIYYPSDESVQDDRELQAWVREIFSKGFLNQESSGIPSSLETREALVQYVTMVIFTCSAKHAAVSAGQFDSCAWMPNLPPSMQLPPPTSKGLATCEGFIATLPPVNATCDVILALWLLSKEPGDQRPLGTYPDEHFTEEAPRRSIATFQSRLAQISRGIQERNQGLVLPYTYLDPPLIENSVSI
Excerpt: Assay Overview: NIH Molecular Libraries Screening Centers Network [MLSCN] NIH Chemical Genomics Center [NCGC] MLSCN Grant: MH081283-01A1 PI Name: Holman, T.R., University of California, Santa Cruz Human lipoxygenase 15hLO-2 is a member of the closely related lipoxygenase family of enzymes which catalyze the site-specific oxidation of arachidonic acid to various hormone precursor molecules and as such is a candidate for drug development in a variety of disease areas, such as cancer and inflammation. Inhibition of 15hLO-2 activity was screened by utilizing arachidonic acid as a substrate. The extent of hydroperoxide product formation was measured by a secondary chromogenic reaction in which xylenol orange (XO, Sigma-Aldrich, cat. number 39,818-7) reacts with the ferric ions produced from the reaction between the hydroperoxide and ferrous ions. The Fe(III)-XO complex is characterized with red-shifted absorbance at 560 nm. A purified preparation of human 15hLO-2 was supplied by Professor Ted Holman, University of California, Santa Cruz.
Assay Protocol: Buffer: 25 mM Hepes pH 7.5, 0.01% Triton X-100. Reagents/Controls: Buffer in columns 3 and 4 as negative control (no enzyme). Substrate solution: 45 uM arachidonic acid (Sigma-Aldrich, St. Louis, MO) final concentration dispensed throughout the plate. Enzyme: 50 nM 15hLO-2 final concentration in columns 1, 2, 5-48. Column 1 is neutral (100% activity). Column 2 contained pin-transferred titration of NDGA (nordihidroguaiaretic acid, Sigma-Aldrich, N 5023, top concentration 10 mM in DMSO, then 1:2 dilution in duplicate). (Dilution factor: 23 nL into 4 uL.) Chromogenic detection reagent (divalent iron/xylenol orange, Fe-XO): 200 uM xylenol orange plus 300 uM ferrous ammonium sulfate prepared freshly in 50 mM sulfuric acid. Assay Steps: Three uL of enzyme were dispensed to 1536-well Greiner black clear bottom plates. Compounds and controls (23 nL) were transferred via Kalypsys PinTool. The plates were incubated for 15 min at room temperature, and then 1 uL of substrate solution was added to start the reaction. After room temperature incubation for 90 minutes, 4 uL of Fe-XO solution was added to each well followed by a short spin (1000 rpm, 15 sec) and the plates were then incubated for 30 min. The absorbance at 405 and 573 nm were measured using ViewLux (Perkin-Elmer) High-throughput CCD imager and absorbance protocol settings. The 573-to-405 absorbance ratio was used to compute reaction progress.
Further: nearly all actives have a fitted effect of over 60% in size.
Potency means the concentration at half of the fitted maximal effect.

Row | SMILES | activity change, negative = inhibition | Potency
1 | CC1(C)O[C@@H]2C[C@@H]3[C@H]4C[C@@H](F)C5=CC(=O)C=C[C@]5(C)[C@@]4(F)[C@@H](O)C[C@]3(C)[C@]2(C(=O)CO)O1 | -10.6% [at 0.0915 µM] (inactive) | 
2 | CC(C)NS(=O)(=O)c1ccc(NC(=O)C2CCCCC2)cc1 | inactive | 
3 | COc1ccc(N2CCN(C(=O)CNC(=O)c3ccc(C(C)(C)C)cc3)CC2)cc1 | inactive | 
4 | C/C=C1\C2C=C(C)CC1(N)c1ccc(=O)[nH]c1C2 (stereo not given) | -9.9% [at 0.0915 µM] (inactive) | 
5 | O=C(Nc1cc(C(F)(F)F)ccc1Cl)c1cc2nc3c(c(C(F)(F)F)n2n1)CCCC3 | inactive | 
6 | O=c1onc(-c2cccs2)n1Cc1ccccc1 | inactive | 
7 | CCc1c(O)nc(SCC(=O)Nc2ccccc2)n(C(C)CC)c1=O (stereo not given) | inactive | 
8 | O=C1OCCN1C(=O)[C@H]1[C@H](c2ccccc2)C(c2ccc(F)cc2)=NN1c1ccccc1 | -26.1% [at 0.0915 µM] (inactive) | 
9 | CC1CCc2c(c3ccccc3[nH]c2=O)O1 (stereo not given) | inactive | 
10 | CCOn1c(SC(C)C)nc2ccccc2c1=O | inactive | 
11 | O=C(COc1ccc(Br)cc1F)NC1CCN(Cc2ccccc2)CC1 | inactive | 
12 | O=C1Nc2ccccc2C12Nc1ccccc1S2 (stereo not given) |  | 7.94 µM (active)
13 | FC(F)(F)c1cnc(Oc2ccccc2-c2nnc(-c3ccc(Cl)cc3)o2)c(Cl)c1 | inactive | 
14 | Cc1c(Br)cc(C(=O)N2CCCCCC2)c(C)c1C | inactive | 
15 | CCOC(=O)c1c(NC(=O)CCl)sc(C(=O)N(CC)CC)c1C | inactive | 
16 | CCN(CC)c1ccc(NC(=O)c2ccc(Cl)nc2)cc1 | inactive | 
17 | CN(C(=O)CSc1nc(C2CC2)nc2ccccc12)c1nc(-c2ccccc2)cs1 | inactive | 
18 | CCN1C(=O)/C(=C2/Sc3ccccc3N2CCCS(=O)(=O)O)SC1=S |  | 15.8 µM (active)
19 | CCOC(=O)c1c(NC(C)=O)sc2c(O)c(Br)ccc12 | inactive | 
20 | Cc1nnc(NC(=O)CCCOc2ccccc2)s1 | inactive | 
21 | Cc1ccc(NC(=S)Nc2ncccc2C)c(C)c1 |  | 7.94 µM (active)
22 | C=CCC1CCC(=O)N2CCCC12 (stereo not given) | -5.32% [at 0.0915 µM] (inactive) | 
23 | Cc1ccccc1-c1ccc(C(=O)O)s1 | -3.34% [at 0.0915 µM] (inactive) | 
24 | COc1cccc(-c2cc(=O)c3cc(NC(=O)c4ccc(C)cc4)ccc3[nH]2)c1 | -28.3% [at 0.0915 µM] (inactive) | 
25 | O=C(c1ccccc1)N1CCN(c2ccc([N+](=O)[O-])c(NCc3ccco3)c2)CC1 | inactive | 

Row | SMILES | activity change, negative = inhibition | Potency
26 | CC1=C(/C=C/C(C)=C/C=C/C(C)=C/C=C/C=C(C)/C=C/C=C(C)/C=C/C(=O)[C@]2(C)C[C@@H](O)CC2(C)C)C(C)(C)C[C@H](O)C1 | 24.6% [at 0.0915 µM] (inactive) | 
27 | Oc1c(Cl)cc(Cl)c(Cl)c1Cc1c(O)c(Cl)cc(Cl)c1Cl |  | 10 µM (active)
28 | COc1ccc(C)cc1N(C)C(=O)c1coc(=O)c2ccccc12 | inactive | 
29 | COc1ccc(-c2nnc(SC(=O)N3c4ccccc4Sc4ccccc43)o2)cc1 |  | 10 µM (active)
30 | Cc1cccc([C@H]2[C@@H]3C=CC[C@@H](C)[C@@H]3C(=O)N2Cc2ccccc2)c1 | -6.63% [at 0.0915 µM] (inactive) | 
31 | Oc1cc2c(cc1O)CN(C(=S)NCCc1ccc(Cl)cc1)CCC2 |  | 12.6 µM (active)
32 | CCOC(=O)C1=C(C(=O)OCC)C(C(=O)OCC)N(S(=O)(=O)C(F)(F)F)c2ccccc21 (stereo not given) | 7.83% [at 0.0915 µM] (inactive) | 
33 | CN(C)c1ccc(CNC2C3CC4CC(C3)CC2C4)cc1 (stereo not given) | inactive | 
34 | Cc1ccc(-n2c(SCC(=O)NCc3ccc4c(c3)OCO4)nnc2-c2cccnc2)c(C)c1 | inactive | 
35 | CCCCOC(=O)Nc1sc2nc(C)cc(C)c2c1-n1cccc1 | inactive | 
36 | Cc1ccccc1OCC(=O)NCC(=O)OCC(=O)c1ccc2ccccc2c1 | inactive | 
37 | Cc1ccnc(N2CCC(C(=O)NC3CCCCCC3)CC2)n1 | inactive | 
38 | O=C(NCc1ccc2c(c1)OCO2)C12CC3CC(CC(C3)C1)C2 | inactive | 
39 | S=C(NCc1cccs1)Nc1ccc(Cl)cc1 | inactive | 
40 | O=C(Oc1ccccc1)Oc1ccc2c(c1)oc(=O)c1ccccc12 | inactive | 
41 | COC(=O)c1cc(NC(=O)CC2C(=O)NCCN2C(=O)c2ccc(F)cc2)cc(C(=O)OC)c1 (stereo not given) | inactive | 
42 | CC(=O)CC(c1ccccc1)C1C(=O)Oc2ccccc2C1=O (stereo not given) | 12.2% [at 0.0915 µM] (inactive) | 
43 | O=C(CN1C(=O)C2C3C=CC(C3)C2C1=O)Nc1nc(-c2ccccn2)cs1 (stereo not given) | inactive | 
44 | Brc1ccc(C2=NCCC(c3ccccc3)O2)cc1 (stereo not given) | 18.5% [at 0.0915 µM] (inactive) | 
45 | CC(=O)N1CCN(c2ccc(NCc3ccc(C(C)C)cc3)cc2)CC1 |  | 12.6 µM (active)
46 | Cc1nc(NC2=NC(C(=O)Nc3ccc(Cl)cc3)CC(=O)N2)nc2ccccc12 (stereo not given) | inactive | 
47 | CC1=C(C/C=C(\C)CCCC(C)CCCC(C)CCCC(C)C)C(=O)c2ccccc2C1=O (stereo not given) | -19.6% [at 0.0915 µM] (inactive) | 
48 | Cc1cccc(N2C(=O)c3cccnc3C2=O)c1 | inactive | 
49 | Cc1cc(N/C=C\C(=O)c2ccc(Cl)c(Cl)c2)no1 | inactive | 
50 | COc1ccc(-c2c(C)cc3oc(=O)cc(-c4ccccc4)c3c2C)cc1OC | -3.53% [at 0.0915 µM] (inactive) | 

Row | SMILES | activity change, negative = inhibition | Potency
51 | O=C(O)CSCc1ccc(C(=O)O)o1 | inactive | 
52 | N#Cc1ccc(Oc2cc(C(F)(F)F)nc(-c3ccccn3)n2)cc1 | inactive | 
53 | CC(C)C(=O)OCC(=O)Nc1ccc2c(c1)CCC2 | inactive | 
54 | CCOc1c2ccc(C(=O)NCc3ccc(OC(F)(F)F)cc3)cc2nn1C | inactive | 
55 | CCOc1ccc(N=Cc2c(O)n(-c3cccc(C)n3)c(=O)c3ccccc23)cc1 | inactive | 
56 | C=CCN(N=Nc1cccc([N+](=O)[O-])c1)c1cccc([N+](=O)[O-])c1 | inactive | 
57 | C=CC(=O)c1ccc2ccccc2c1 |  | 2 µM (active)
58 | CN=C1SC(CC(=O)Nc2ccc(C(=O)O)cc2)C(=O)N1C (stereo not given) | inactive | 
59 | COc1ccc(-c2c(C)cc3oc(=O)cc(-c4ccccc4)c3c2C)cc1C=O | -27.8% [at 0.0915 µM] (inactive) | 
60 | NC(=O)c1nsc(C(=O)N(CC(=O)NCc2ccc(F)cc2)Cc2ccco2)c1N | inactive | 
61 | Cc1ccc(NC2(C#N)C(=O)Nc3ccccc32)cc1 (stereo not given) | inactive | 
62 | CCOC(=O)C1=C(C)c2ccccc2OC1(C)C(=O)OCC (stereo not given) | 0.734% [at 0.0915 µM] (inactive) | 
63 | CC(C)Nc1ncnc2c1nnn2Cc1ccccc1 | inactive | 
64 | COc1ccc(C2CC(=O)Oc3ccc(C(C)(C)C)cc32)cc1 (stereo not given) | -11.2% [at 0.0915 µM] (inactive) | 
65 | Cc1ccc(NC(=O)Cn2nc(C)c3ccccc3c2=O)c(C)c1 | inactive | 
66 | Cc1nnc(SCC(=O)NC(=O)NC2CCCC2)n1N | inactive | 
67 | CCc1c(C)[nH]c(=S)c(C#N)c1C |  | 31.6 µM (active)
68 | O=C(CCc1ccc(S(=O)(=O)N2CCOCC2)cc1)Nc1ccc2ccccc2c1 | inactive | 
69 | COc1cc(/C=N/O)cc(Br)c1OCc1cccc(Cl)c1 | inactive | 
70 | Cc1nc2ccccc2c(=O)n1CCCn1ccnc1 | 9.49% [at 11.4 µM] (inactive) | 
71 | N#C/C(=C\c1ccccc1)c1n[nH]c(Cn2cncn2)n1 | inactive | 
72 | Cc1ccc(/C=N/NC(=O)Cn2nc(C)c(Br)c2C)o1 | inactive | 
73 | CC1O[C@@H](Oc2c(-c3ccc(O)c(O)c3)oc3cc(O)cc(O)c3c2=O)C(O)C(O)C1O (stereo not given in full) | inactive | 
74 | CC(C)NC(=O)C(=O)NCCN1CCN(S(=O)(=O)c2ccc(Cl)cc2)CC1 | inactive | 
75 | Cc1ccccc1NC(=S)Nc1cccc([N+](=O)[O-])c1 | inactive | 

Row | SMILES | activity change, negative = inhibition | Potency
76 | Cc1ccc(C(=O)OC2=CC(=O)CC(C)(C)C2)cc1 | -18% [at 11.4 µM] (inactive) | 
77 | Cn1ccs/c1=N\S(=O)(=O)c1ccc(C(C)(C)C)cc1 | inactive | 
78 | CNC(=O)c1nnc(Cc2ccc(Cl)cc2)o1 | inactive | 
79 | CC(C)c1ccc(N2CCN(C(=O)c3ccccc3NC(=O)/C=C(\C(=O)O)c3ccccc3)CC2)cc1 | inactive | 
80 | COc1ccc(Nc2cc(=O)oc3ccccc23)cc1 | inactive | 
81 | COCc1cc(C(C)=O)ccc1OC | inactive | 
82 | CC(=O)N1C(=O)C2(Nc3ccccc3N2)c2ccccc21 | inactive | 
83 | CC1CCCCC1NC(=O)C1CCCN1S(=O)(=O)c1cccc2nsnc12 (stereo not given) | inactive | 
84 | CSCc1cc(N(C)C)nc(SCc2ccc(Cl)cc2Cl)n1 | inactive | 
85 | COCC(C)NC(=O)c1ccc(-n2nc(C(F)(F)F)cc2-c2cccs2)cc1 (stereo not given) | inactive | 
86 | COc1ccc(C(=O)CN(C(=O)c2ccc(Cl)cc2)N2C(=O)c3ccccc3C2=O)cc1 | inactive | 
87 | C=CCSc1nc(Cc2ccc(Cl)cc2)nc2ccccc12 | inactive | 
88 | O=C(Nc1ccc(Sc2ccc(Br)cc2)cc1)c1ccco1 | inactive | 
89 | C=CC1(C)CC(=O)C2(O)C(C)(O1)C(OC(C)=O)C(O)C1C(C)(C)CCC(O)C12C (stereo not given) | 1.16% [at 0.0915 µM] (inactive) | 
90 | COc1ccc(C(=O)Nc2ccc(S(=O)(=O)NC(C)C)cc2)cc1 | inactive | 
91 | NNc1nnc(NN)c2ccccc12 | 35% [at 0.0915 µM] (inactive) | 
92 | CCCCN(CC)CCNC(=O)c1[nH]c(C)c(C(C)=O)c1C | inactive | 
93 | O=C(c1cccc(F)c1)N1CCN(c2ccc([N+](=O)[O-])c(N3CCCCC3)c2)CC1 | inactive | 
94 | COc1ccccc1NC(=O)[C@H](COCc1ccccc1)NC(=O)OC(C)(C)C | inactive | 
95 | Cc1cccc(-c2cc(=O)c3cc(C)ccc3o2)c1 | inactive | 
96 | C[C@@H]1C(c2ccc(F)cc2)=NN(c2ccc(Br)cc2)[C@H]1C(=O)N1CCOC1=O | -11.1% [at 0.0915 µM] (inactive) | 
97 | N#CC1=C(SCc2ccc(C#N)cc2)N=C(N)C(c2nc(-c3ccccc3)cs2)C12CCCCC2 (stereo not given) | inactive | 
98 | COc1cc(/C=N/O)cc(Br)c1OS(=O)(=O)c1ccc(C)cc1 | inactive | 
99 | CC[C@@H]1Cc2cc(O)ccc2C2=C1c1ccc(O)cc1C[C@H]2CC |  | 7.94 µM (active) and 3.55 µM (active)
100 | C=C(C)CSc1nnc(-c2ccc(C)cc2)n1N | inactive | 
